An excerpt weighted towards active compounds, which were near 4.7% of everything screened.
D3 ag = qHTS of D3 Dopamine Receptor Agonist: qHTS; D(3) dopamine receptor (Homo sapiens), P35462; D3R DiscoveRx beta-arrestin cells, luminescence, 90 min; max activation, %; 410,000 compounds, 0.58% hits; in the data active = max activation above about 30%
Target sequence (P35462 whole entry, looked up): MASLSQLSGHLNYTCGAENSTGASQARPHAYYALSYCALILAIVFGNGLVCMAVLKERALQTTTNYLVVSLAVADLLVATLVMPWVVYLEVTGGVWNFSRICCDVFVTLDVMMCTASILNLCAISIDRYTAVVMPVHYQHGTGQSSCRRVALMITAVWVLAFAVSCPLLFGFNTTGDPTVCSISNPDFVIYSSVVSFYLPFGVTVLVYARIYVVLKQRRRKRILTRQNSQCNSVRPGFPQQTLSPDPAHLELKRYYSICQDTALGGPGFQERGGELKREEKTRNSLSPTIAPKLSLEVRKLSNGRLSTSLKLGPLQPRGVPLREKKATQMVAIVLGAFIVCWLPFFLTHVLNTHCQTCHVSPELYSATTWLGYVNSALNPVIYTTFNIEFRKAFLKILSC
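Agonist-mode cell screen: cells plated at 1500/well and incubated overnight at 37 °C, then exposed to library compounds for 90 min at 37 °C. Detection reagent was added for 30–60 min at room temperature, and luminescence was read.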
HepG2 viability = qHTS for Inhibitors of TGF-b: Cytotox Counterscreen; Potency, µM (top dose mostly 46.1 µM), usual class: cytotoxic; AID 588856, 2011; HepG2 CAGA-GFP viability, ATP luminescence, 18 h; 410,000 compounds, 0.76% hits
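HepG2 CAGA-GFP cells (1000/well, DMEM with 1% FBS) received compound, then TGF-beta at 500 pg/mL final, and were incubated 18 hours at 37 degrees C. Viability was read by CellTiter-Glo luminescence. Media-only wells were set as complete cell-killing and DMSO as no toxicity.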
ATXN2 expr inh = Primary qHTS for Inhibitors of ATXN expression. AID 1745845, 2022. 360,000 compounds, 0.72% hits. Potency, µM (titrated, usually from 57 µM), most hits filed as inhibitors. HEK-293 ATXN2-luciferase reporter, luminescence, 24 h; note: nearly all actives have a fitted effect of over 55% in size
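qHTS (up to 57 uM final) was run with 24 h compound exposure of reporter cells at 37 °C. Each well was multiplexed: SteadyGlo luminescence measured ATXN2-luciferase expression after a fluorogenic Gly-Phe-AFC viability readout (25 uM final).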
DRD3 antagonist = qHTS of D3 Dopamine Receptor Antagonist: qHTS | D3R cells, DiscoveRx beta-arrestin luminescence, antagonist mode; stronger effect = lower value | max response, negative = inhibition, % | D(3) dopamine receptor (Homo sapiens), P35462 | 360,000 compounds, 2.5% hits; in the data active = max response below about -50%; inconclusive = no clear call, values can overlap the other calls
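Cells expressing the human receptor were seeded at 1500 cells/well, incubated overnight at 37 degrees C in 5% CO2, then exposed to library compounds with dopamine controls for 90 minutes at 37 degrees C before luminescent detection.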
TGFb inhibitor = qHTS for Inhibitors of TGF-b. HepG2 CAGA-GFP TGF-b/SMAD3 reporter, GFP fluorescence, 18 h; TGF-beta stimulated, 500 pg/mL final. Potency, µM (highest dose often 46.1 µM), actives largely listed as inhibitors. 410,000 compounds, 1.2% hits. AID 588855, 2011; note: nearly all actives have a fitted effect of over 65% in size
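Smad-responsive CAGA-GFP expression was quantified in HEPG2 cells exposed to compounds and 500 pg/mL final TGF-beta for 18 h at 37 degrees C; unstimulated wells defined full inhibition.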
ATXN viability = Viability Counterscreen for Primary qHTS for Inhibitors of ATXN expression | 400,000 compounds, 0.49% hits | AID 651635, 2014 | S2 cells (HEK-293 line with an ATXN2-luciferase reporter) viability, CellTiter-Fluor protease fluorescence, 24 h | Potency, µM (titrated, usually from 56.7 µM), actives largely listed as cytotoxic; note: nearly all actives have a fitted effect of over 40% in size
Each line names hits and unclear results; the compound was inactive in the other large screens. Unless noted, calls come from the whole dose curve; as a rule, active = well fitted curve in the direction sought with a large enough effect; inconclusive = small, poorly fitted or top-dose-only effect, or another doubt; inactive = no such curve, though single readings can be large; an effect the other way counts as inactive or inconclusive.

COc1ccccc1C(C[N+](=O)[O-])c1c(N)n(C)c(=O)n(C)c1=O (configuration not stated)	HepG2 viability 10µM, TGFb inhibitor 7.1µM (no result: ATXN2 expr inh, ATXN viability)
COc1cccc(/C=C/C(=O)c2ccc(NC3=NCCCS3)cc2)c1	ATXN2 expr inh inconclusive, DRD3 antagonist -54, TGFb inhibitor inconclusive (no result: ATXN viability)
COc1ccc(NC(NC(=O)c2ccc(OC)cc2)C(Cl)(Cl)Cl)cc1 (configuration not stated)	none
O=C(c1ccc(Cl)cc1)N1CCC2CC1c1cc(-c3ccccc3)ccc12 (configuration not stated)	TGFb inhibitor 20µM
CCc1ccc(CNC(=O)C2CCCN(c3nnc(C)c4c(C)n(-c5ccccc5)nc34)C2)cc1 (configuration not stated)	ATXN2 expr inh inconclusive, TGFb inhibitor inconclusive, ATXN viability 20µM
CCOc1ccc(CCNC(=O)CN2C(=O)COc3ccc(S(=O)(=O)N(CC)CC)cc32)cc1	TGFb inhibitor inconclusive, ATXN viability inconclusive (no result: DRD3 antagonist)
COc1cccc(Nc2nc(N)nc(CCl)n2)c1	ATXN2 expr inh inconclusive, TGFb inhibitor inconclusive, ATXN viability inconclusive
COCCNc1c2c(nc3c(-c4ccccc4)c(C)nn13)CCCC2	TGFb inhibitor inconclusive
Cc1c(C(=O)NCc2cccc(F)c2)sc2ncnc(NCC3CCCO3)c12 (configuration not stated)	none (no result: D3 ag, HepG2 viability, ATXN2 expr inh, DRD3 antagonist, TGFb inhibitor)
COc1ccc(-c2nc(C(=O)NCC3CCCO3)cc3c2[nH]c2ccccc23)cc1 (configuration not stated)	D3 ag 34, ATXN2 expr inh inconclusive, ATXN viability inconclusive
CCCc1ccc(Oc2c(-c3ccc(O)c(C)c3O)n[nH]c2C)cc1	DRD3 antagonist -81, TGFb inhibitor inconclusive, ATXN viability inconclusive
COc1cc(C2CC(=O)c3c([nH]c(C(=O)OC4CCCC4)c3C)C2)cc(OC)c1OC (configuration not stated)	TGFb inhibitor inconclusive, ATXN viability 32µM (no result: DRD3 antagonist)
COc1ccc(-c2nc(N=Nc3ccc(O)cc3)n[nH]2)cc1	DRD3 antagonist inconclusive, ATXN viability 8.91µM
O=C(C[n+]1ccc2ccccc2c1)c1ccc(F)cc1	TGFb inhibitor inconclusive (no result: D3 ag, ATXN2 expr inh, DRD3 antagonist, ATXN viability)
CCOc1ccc(CNC(=O)c2ccc(Sc3ccc(Cl)cc3)c(NC(C)=O)c2)cc1	ATXN2 expr inh inconclusive, TGFb inhibitor inconclusive
CN=c1scc(C)n1/N=C/c1ccc(O)cc1	none
CC1CCN(CCCCOc2ccccc2Br)CC1	DRD3 antagonist -54
CC(CN1CCN(c2ccccc2)CC1)c1ccccc1 (configuration not stated)	DRD3 antagonist -64
Cc1cc(-n2c(C)nc3ccccc3c2=O)ccc1NC(=O)c1cccc([N+](=O)[O-])c1C	none (no result: DRD3 antagonist)
CCc1ccc(S(=O)(=O)Nc2cc(SCC(=O)O)c(O)c3ccccc23)cc1	HepG2 viability 18µM, DRD3 antagonist -63, TGFb inhibitor inconclusive (no result: ATXN2 expr inh)
COCCNC(=O)c1cc2c(-c3ccccc3F)nn(C)c2s1	none
Cc1ccc(-n2c(=O)cc(N3CCN(c4ccccc4Cl)CC3)[nH]c2=O)cc1	none (no result: ATXN2 expr inh, DRD3 antagonist, ATXN viability)
CNC(=S)/N=C/NOCc1ccc(Cl)cc1Cl	TGFb inhibitor 14µM, ATXN viability inconclusive
O=C(COC(=O)c1cccnc1Nc1ccccc1F)NCCN1C(=O)CSC1=O	DRD3 antagonist -56.5
Cc1cc(Nc2nnnn2-c2ccccc2)n(-c2ccc(Cl)cc2)n1	HepG2 viability 2.8µM, TGFb inhibitor 13µM
CCc1c(C)nc(SCc2nc(-c3ccccc3)no2)[nH]c1=O	none (no result: ATXN2 expr inh, DRD3 antagonist, ATXN viability)
COc1ccc(C[C@H]2CN3C(=NC[C@@H]3Cc3ccc(O)cc3)N2C[C@H](C)NC(=O)CCC2CCCCC2)cc1	ATXN2 expr inh inconclusive, DRD3 antagonist inconclusive, TGFb inhibitor inconclusive, ATXN viability inconclusive
COc1cc(-c2nc3ccccn3c2NCc2ccccc2)ccc1SC1CCCCC1	D3 ag 87, ATXN2 expr inh inconclusive, TGFb inhibitor inconclusive
O=C(NC1=NCCS1)C1COc2ccccc2O1 (configuration not stated)	ATXN2 expr inh 2.51µM
C=C(C)C(=O)OCC(O)COc1ccc(C(C)(C)c2ccc(OCC(O)COC(=O)C(=C)C)cc2)cc1 (configuration not stated)	D3 ag 71, ATXN2 expr inh inconclusive, ATXN viability inconclusive
COc1ccc(Sc2ccc(-c3nc4cnccn4c3NC3CCCCC3)cc2OC)cc1	D3 ag 46 (no result: ATXN viability)
Nc1ccc2ncccc2c1N	none
CCOc1ccc(S(=O)(=O)Nc2cc(SCC(=O)O)c(O)c3ccccc23)cc1	HepG2 viability 13µM, DRD3 antagonist -51, TGFb inhibitor 5µM, ATXN viability inconclusive (no result: ATXN2 expr inh)
COCCNc1c([N+](=O)[O-])c(=O)n(-c2ccccc2)c2ccccc12	none
Cc1ccnc(N/N=C/c2ccccc2)n1	none
O=C(c1ccoc1)N1CCN(c2cc(-c3ccco3)nc3cc(-c4ccccc4)nn23)CC1	ATXN2 expr inh 25µM, TGFb inhibitor inconclusive, ATXN viability inconclusive
COc1ccc(NC(=O)Cn2nc(C)c3nn(-c4ccc(Cl)cc4)c(C)c3c2=O)cc1	none (no result: ATXN2 expr inh, DRD3 antagonist, ATXN viability)
COc1ccc(CNC(=O)CN2CCC(C(=O)c3ccc(OC)cc3)CC2)cc1	DRD3 antagonist inconclusive, ATXN viability inconclusive
Cc1cc(OCCCN2CCC(C(O)(c3ccccc3)c3ccccc3)CC2)ccc1Br	ATXN2 expr inh 32µM, ATXN viability 22µM (no result: HepG2 viability, TGFb inhibitor)
COc1ccc(CNc2cccc3[nH]c(C(F)(F)F)nc23)cc1	TGFb inhibitor inconclusive
C=CC[N+]1([C@H]2C[C@H]3[C@@H]4CC[C@H]5C[C@H](O)[C@@H](N6CCOCC6)C[C@]5(C)[C@H]4CC[C@]3(C)[C@H]2OC(C)=O)CCCC1	none (no result: HepG2 viability, ATXN2 expr inh, DRD3 antagonist, TGFb inhibitor, ATXN viability)
COc1ccc(OC)c(CCNc2ncnc3onc(-c4ccc(F)cc4)c23)c1	TGFb inhibitor inconclusive (no result: DRD3 antagonist)
c1ccc(N2CCN(Cc3ccsc3)CC2)nc1	D3 ag 53, DRD3 antagonist inconclusive
NC(=Nc1nc(-c2ccccn2)cc2ccccc12)c1ccccn1	ATXN2 expr inh 0.32µM, ATXN viability inconclusive
Cc1ccc(Cn2cc(CCC(=O)NCC(C)c3ccccc3)c3ccccc32)cc1 (configuration not stated)	TGFb inhibitor inconclusive (no result: ATXN2 expr inh, DRD3 antagonist, ATXN viability)
Cc1ccccc1CNc1ncnc2c1ncn2[C@@H]1O[C@H](CO)[C@@H](O)[C@H]1O	none (no result: HepG2 viability, ATXN2 expr inh, DRD3 antagonist, TGFb inhibitor, ATXN viability)
CC1CCN(CCCCOc2ccccc2F)CC1	DRD3 antagonist -82
COC(=O)CSc1nnc(-c2ccc3c(c2)OCO3)n1C	DRD3 antagonist -69
